Where “and” joins values, the source holds several entries; their conditions need not be identical. Equal values may be shown once. This is part of a sample that, as a whole, favours compounds with a hit. Of some 79,000 tested, about 15% had one in any assay. Some structures have more than one record in an assay (separate samples or runs), and their calls can disagree. Calls of active or inactive are those of the source. Cut-off read from the data, not from the text of the source: active = growth inhibition above about 70%; inactive = the rest.
Legend:
[1] = NCI Yeast Anticancer Drug Screen. Data for the rad52 strain (AID 147);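 note: 0% = growth of vehicle-treated control cultures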; conditions: S. cerevisiae rad52 mutant growth inhibition, stronger effect = higher value
How it was run: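 Genetically altered yeast (DNA damage repair defect) treated with compound; inhibition calculated relative to vehicle.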

[2] = NCI Yeast Anticancer Drug Screen. Data for the wt1 strain (AID 149);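 note: 0% = growth of vehicle-treated wt1 cultures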; conditions: S. cerevisiae wt1 strain (SPY 50644) growth inhibition, stronger effect = higher value
How it was run: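 Compounds are added to wt1 yeast cultures. Growth is then measured. Inhibition is expressed relative to vehicle-treated controls.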

[3] = NCI Yeast Anticancer Drug Screen. Data for the rad50EPP+ strain (AID 151);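 note: 0% = growth of vehicle-treated control cultures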; conditions: S. cerevisiae rad50 mutant strain, stronger effect = higher value
How it was run: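 Strain rad50EPP+; compound exposure; % growth inhibition vs vehicle.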

[4] = NCI Yeast Anticancer Drug Screen. Data for the mgt1 strain (AID 153); conditions: S. cerevisiae mgt1 mutant growth inhibition, stronger effect = higher value
How it was run: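 Read-out: yeast growth inhibition vs vehicle control. Strain mgt1, drawn from a panel altered in DNA damage repair or cell cycle control.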

[5] = NCI Yeast Anticancer Drug Screen. Data for the rad50 strain (AID 155);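 note: 0% = growth of vehicle-only cultures of the same strain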; conditions: S. cerevisiae rad50 strain growth inhibition, stronger effect = higher value
How it was run: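 Inhibition values express reduced yeast growth in compound-treated cultures relative to vehicle-treated controls.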

[6] = NCI Yeast Anticancer Drug Screen. Data for the mec2-1 strain (AID 157); conditions: S. cerevisiae mec2-1 strain, stronger effect = higher value
How it was run: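 Cells of the genetically defined mec2-1 yeast strain are incubated with test compound. Inhibition of growth is calculated against vehicle-treated controls.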

[7] = NCI Yeast Anticancer Drug Screen. Data for the rad14 strain (AID 159);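 note: 0% = growth of vehicle-treated control cultures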; conditions: S. cerevisiae rad14 strain growth inhibition, stronger effect = higher value
How it was run: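 A mutant yeast strain defective in DNA damage repair is treated with compound; inhibition of its growth is scored against untreated, vehicle-exposed cultures.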

[8] = NCI Yeast Anticancer Drug Screen. Data for the sgs1 mgt1 strain (AID 161);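 note: 0% = growth of cultures given vehicle only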; conditions: S. cerevisiae sgs1 mgt1 strain, stronger effect = higher value
How it was run: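 Genetically altered yeast, compound exposure, growth inhibition relative to vehicle.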

[9] = NCI Yeast Anticancer Drug Screen. Data for the CLN2oe strain (AID 163);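 note: 0% = growth of vehicle-only control cultures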; conditions: S. cerevisiae CLN2oe strain, stronger effect = higher value
How it was run: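 Strain altered in cell-cycle control, incubated with compound; growth compared to solvent-treated controls.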

[10] = NCI Yeast Anticancer Drug Screen. Data for the cln2 rad14 strain (AID 165);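 note: 0% = growth equal to vehicle treated cultures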; conditions: S. cerevisiae cln2 rad14 strain, stronger effect = higher value
How it was run: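 The screen exposed genetically defined yeast (cln2 rad14) to test compounds and scored growth inhibition relative to vehicle-treated controls.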

[11] = NCI Yeast Anticancer Drug Screen. Data for the bub3 strain (AID 167); conditions: S. cerevisiae bub3 mutant strain, stronger effect = higher value
How it was run: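 Steps: expose the mutant yeast strain to compound; grow alongside vehicle-treated cultures; measure growth; express inhibition against the vehicle cultures.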

[12] = NCI Yeast Anticancer Drug Screen. Data for the wt2 strain (AID 169);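 note: 0% = growth of vehicle-treated yeast cultures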; conditions: S. cerevisiae wt2 strain growth inhibition, stronger effect = higher value
How it was run: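 Steps: yeast strain treated with compound; growth recorded; inhibition calculated relative to cultures given vehicle alone.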

[13] = NCI Yeast Anticancer Drug Screen. Data for the mlh1 strain (AID 171);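 note: 0% = growth of vehicle-treated control cultures of the same strain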; conditions: S. cerevisiae mlh1 strain growth inhibition, stronger effect = higher value
How it was run: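 Yeast screen: mutant strain plus compound, growth scored against vehicle control wells.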

[14] = NCI Yeast Anticancer Drug Screen. Data for the sgs1 strain (AID 173);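 note: 0% = growth of vehicle-only control cultures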; conditions: S. cerevisiae sgs1 mutant, stronger effect = higher value
How it was run: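 Inhibition of yeast growth served as the measure. The mutant strain was treated with each compound, and growth was normalised to cultures receiving vehicle alone.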

[15] = NCI Yeast Anticancer Drug Screen. Data for the mlh1 rad18 strain (AID 175); conditions: S. cerevisiae mlh1 rad18 strain growth inhibition, stronger effect = higher value
How it was run: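 Compound-treated yeast growth, normalised to vehicle controls. Strain bears defined DNA repair mutations.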

[16] = NCI Yeast Anticancer Drug Screen. Data for the rad18 strain (AID 177); conditions: S. cerevisiae rad18 mutant growth inhibition, stronger effect = higher value
How it was run: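 Inhibition values reflect reduced yeast growth compared with vehicle-treated controls, using a strain engineered with a DNA damage repair defect.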

[17] = at 5.0 µM (retest, dose inferred, filed as 0.5)
[18] = at 50.0 µM (retest, dose inferred, filed as 5.0)

Measured: growth inhibition

O=[N+]([O-])c1cc[n+]([O-])cc1
inactive: [1]; at 1.2 µM -3% | [1]; at 3.7 µM 2% | [1]; at 11.0 µM 4% | [1]; at 33.0 µM 32% | [2]; at 1.2 µM -6% | [2]; at 3.7 µM -6% | [2]; at 11.0 µM -10% | [2]; at 33.0 µM -14% | [3]; at 1.2 µM 1% | [3]; at 3.7 µM 11% | [3]; at 11.0 µM 12% | [3]; at 33.0 µM 48% | [4]; at 1.2 µM -1% | [4]; at 3.7 µM -4% | [4]; at 11.0 µM -3% | [4]; at 33.0 µM -16% | [5]; at 1.2 µM -6% | [5]; at 3.7 µM -6% | [5]; [17] -158% and 4% | [5]; at 11.0 µM -1% | [5]; at 33.0 µM 58% | [5]; [18] 66% and 60% | [6]; at 1.2 µM 4% | [6]; at 3.7 µM -2% | [6]; [17] -52% and 2% | [6]; at 11.0 µM 0% | [6]; at 33.0 µM -2% | [6]; [18] -19% and 38% | [6]; at 50.0 µM 52% and 57.5% | [7]; at 1.2 µM -2% | [7]; at 3.7 µM 1% | [7]; at 11.0 µM -1% | [7]; at 33.0 µM 19% | [8]; [17] -62% and -8% | [8]; [18] 40% and 54% | [9]; at 1.2 µM -3% | [9]; at 3.7 µM -4% | [9]; at 11.0 µM -2% | [9]; at 33.0 µM 5% | [10]; [17] -61% and -3% | [10]; [18] -19% and 19% | [10]; at 50.0 µM 50.1% and 7.4% | [11]; at 1.2 µM -12% | [11]; at 3.7 µM -8% | [11]; [17] -68% and 5% | [11]; at 11.0 µM 2% | [11]; at 33.0 µM 22% | [11]; [18] 13% and 33% | [11]; at 50.0 µM 9.95% and 68% | [12]; at 1.2 µM -3% | [12]; at 3.7 µM -2% | [12]; at 11.0 µM -3% | [12]; at 33.0 µM -11% | [13]; at 1.2 µM 3% | [13]; at 3.7 µM -6% | [13]; at 11.0 µM -3% | [13]; at 33.0 µM -3% | [14]; at 1.2 µM -2% | [14]; at 3.7 µM -3% | [14]; at 11.0 µM -8% | [14]; at 33.0 µM 33% | [15]; [17] -136% and 0% | [15]; [18] 33% and 53% | [16]; at 1.2 µM -2% | [16]; at 3.7 µM 0% | [16]; at 11.0 µM 3% | [16]; at 33.0 µM 16%
26.7% (inactive) and 86.5% (active): [8]; at 50.0 µM
46.1% (inactive) and 83.2% (active): [5]; at 50.0 µM
active: [1]; at 100.0 µM 98% | [2]; at 100.0 µM 99% | [3]; at 100.0 µM 98% | [4]; at 100.0 µM 99% | [5]; at 100.0 µM 99% | [6]; at 100.0 µM 99% | [7]; at 100.0 µM 99% | [9]; at 100.0 µM 98% | [11]; at 100.0 µM 99% | [12]; at 100.0 µM 99% | [13]; at 100.0 µM 99% | [14]; at 100.0 µM 99% | [16]; at 100.0 µM 98%
26.8% (inactive) and 87.5% (active): [15]; at 50.0 µM

Reference: PubChem BioAssay (NCI)
